According to PubChem BioAssay:
Active and inactive are the calls of the source. No rule for the calls is given here.

Biological target: Pantothenate synthetase (Mycobacterium tuberculosis (strain ATCC 25618 / H37Rv)) (UniProt P9WIL5)
Assay: Coupled enzyme confirmation of inhibitors against recombinant Mtb PanC (AID 375);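 also: 0% = full reaction with vehicle and 100% = no enzyme background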
Conditions: coupled enzyme assay; at 10 µM, active compounds read high

Sequence of Pantothenate synthetase (Mycobacterium tuberculosis (strain ATCC 25618 / H37Rv)) (P9WIL5 whole entry, looked up): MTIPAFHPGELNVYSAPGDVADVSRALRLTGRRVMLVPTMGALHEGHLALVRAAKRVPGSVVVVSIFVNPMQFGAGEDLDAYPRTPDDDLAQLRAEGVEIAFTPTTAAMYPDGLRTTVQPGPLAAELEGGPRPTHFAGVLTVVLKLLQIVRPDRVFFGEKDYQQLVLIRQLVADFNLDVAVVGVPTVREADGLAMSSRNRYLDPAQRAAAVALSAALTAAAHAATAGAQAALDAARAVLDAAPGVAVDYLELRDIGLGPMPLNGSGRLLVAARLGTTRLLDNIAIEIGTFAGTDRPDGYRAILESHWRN

Structure (SMILES)	inhibition
CC(C(=O)N1CCc2ccccc21)N1CCc2ccccc2C1 (stereo not given)	3% (inactive)
CCc1cc2c(=O)c(-c3nc4ccccc4[nH]3)coc2c(CN2CCC(C)CC2)c1O	4% (inactive)
Cc1cccc(C(=O)N2CCN(C(=O)c3cccc(C)c3)C(C)C2)c1 (stereo not given)	0% (inactive)
CCOc1ccc(Oc2nc(Nc3ccc(C)cc3)nc(N(C)C)n2)nn1	0% (inactive)
Cc1nnc(SCCn2c(N3CC(C)CC(C)C3)nc3c2c(=O)n(C)c(=O)n3C)s1 (stereo not given)	0% (inactive)
CCOc1cc(C2NC(=O)NC(O)(C(F)(F)F)C2C(=O)c2ccccc2)ccc1OC (stereo not given)	3% (inactive)
Cc1cc(C(=O)O)ccc1-n1c(C)ccc1C	6% (inactive)
NC(CO)C(=O)NNCc1ccc(O)c(O)c1O (stereo not given)	0% (inactive)
CCc1nc(C)c(-c2ccccc2)c(=O)[nH]1	6% (inactive)
Cc1cc(-c2ccccc2)c2nncn2n1	3% (inactive)
CCOc1ccccc1N(C(=O)Cn1nnnc1-c1ccc(C)o1)C(CC)C(=O)NC(C)(C)C (stereo not given)	0% (inactive)
CC(C)(C)c1ccccc1NC(=O)c1cccnc1	10% (inactive)
Cc1nnc2ccc(N3CCC4(CC3)OCCO4)nn12	0% (inactive)
COCCCNC(=O)CSc1nc2ccc(N3CCOCC3)cc2c(=O)n1CCc1ccccc1	0% (inactive)
Cc1ccc(S(=O)(=O)N2CCC(C(=O)N3CCC[C@H]3C(=O)NCc3ccccc3)CC2)cc1	0% (inactive)
Cc1nc2ccc(F)cc2cc1C(=O)NCC1CCCO1 (stereo not given)	0% (inactive)
Cc1cc(OCC(O)CN2CCN(CCO)CC2)ccc1C(C)C (stereo not given)	8% (inactive)
O=C(O)CCNc1nc(-c2ccccc2)nc2ccccc12	3% (inactive)
O=C(c1ccc(CNc2c(N3CCCC3)c(=O)c2=O)cc1)N1CCc2ccccc2C1	1% (inactive)
O=C(c1ccc(S(=O)(=O)N2CCOCC2)cc1)N(c1ccc(F)cc1)C1C=CS(=O)(=O)C1 (stereo not given)	0% (inactive)
